ATXN2 expr inh: ATXN2 expression inhibition; AID 1745845; hit rate 0.72% among 360,000; HEK-293 ATXN2-luciferase reporter, luminescence, 24 h; Potency, µM (top dose mostly 57 µM), inactives show top-dose activity change, negative = inhibition, hits mostly inhibitors; note: potency is the fitted concentration of half-maximal effect; % is set by controls: 0 for no effect and ±100 for the full control effect; nearly all actives have a fitted effect of over 55% in size
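ATXN2-luciferase reporter cells (luciferase flanked by upstream and downstream ATXN2 gene portions) were treated 24 h at 37 °C with compounds at up to 57 uM. SteadyGlo luminescence gave expression; GF-AFC fluorescence gave viability.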
DRD3 antagonist: antagonists of human D3 dopamine receptor; P35462; AID 652054; D3R cells, DiscoveRx beta-arrestin luminescence, antagonist mode; stronger effect = lower value; hit rate 2.5% among 360,000; max response, negative = inhibition, %; in the data active = max response below about -50%; inconclusive = no clear call, values can overlap the other calls; note: % is set by controls: 0 for no effect and ±100 for the full control effect
Target sequence (P35462 whole entry, looked up): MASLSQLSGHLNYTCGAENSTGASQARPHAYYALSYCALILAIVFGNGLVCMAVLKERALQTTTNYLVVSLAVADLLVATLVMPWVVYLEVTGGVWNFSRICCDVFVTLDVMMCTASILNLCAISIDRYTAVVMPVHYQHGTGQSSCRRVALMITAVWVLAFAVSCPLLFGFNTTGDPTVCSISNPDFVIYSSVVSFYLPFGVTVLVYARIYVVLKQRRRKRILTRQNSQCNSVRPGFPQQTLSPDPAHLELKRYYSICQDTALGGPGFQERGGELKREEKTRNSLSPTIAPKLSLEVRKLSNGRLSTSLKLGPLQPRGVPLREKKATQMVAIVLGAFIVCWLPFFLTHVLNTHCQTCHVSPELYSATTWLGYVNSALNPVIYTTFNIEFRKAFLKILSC
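Cells plated overnight at 1500 cells/well, then exposed to library compounds with dopamine controls for 90 minutes at 37 degrees C. DiscoveRx reagent added for 30–60 minutes at room temperature; luminescence read, quantitative HTS format.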
IL1B secr inh: blocks inflammasome-driven IL-1 beta release; THP-1 LPS/ATP IL-1B secretion, AlphaLISA, 16 h; stronger effect = lower value; activity change, % at 57.5 µM; hit rate 4.7% among 360,000; AID 743279; in the data active = activity change below about -50%; inconclusive = mostly about -30% to -49%; note: % is set by controls: 0 for no effect and ±100 for the full control effect
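Secreted IL-1B measured by AlphaLISA bead assay after 16 h compound exposure of THP-1 cells; compounds (final up to 57.5 uM) added 1 h before LPS (250 ng/mL) and ATP (1.25 mM) stimulation; lower signal means less secretion.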
S2 tox: cell viability loss in ATXN counter-screen; S2 cells (HEK-293 line with an ATXN2-luciferase reporter) viability, CellTiter-Fluor protease fluorescence, 24 h; Potency, µM (highest dose often 56.7 µM), usual class: cytotoxic; hit rate 0.49% among 400,000; AID 651635; note: potency is the fitted concentration of half-maximal effect; nearly all actives have a fitted effect of over 40% in size
Integrin act MD: activates integrin-mediated alleviation for muscular dystrophy; alpha7betagal myoblasts, beta-gal FDG fluorescence, 48 h; Potency, µM (titrated, usually from 38.3 µM), without a hit: top-dose activation, actives largely listed as activators; hit rate 0.064% among 350,000; AID 624291;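 note: potency is the fitted concentration of half-maximal effect; 100% = response of the positive control SU9516; nearly all actives have a fitted effect of over 60% in size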
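alpha7betagal+/- myoblasts (passage 13, 250/well) treated 48 h at 37C with compounds at 1:260 dilution of DMSO stock. Lysed, then beta-galactosidase activity read as FDG fluorescence (ex 480/em 540) after 30 min, with pre-read for autofluorescence.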
D3 ag: D3 dopamine receptor (human) agonism; D3R DiscoveRx beta-arrestin cells, luminescence, 90 min; max activation, %; hit rate 0.58% among 410,000; in the data active = max activation above about 30%; note: 0% is about no effect
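Agonist mode: compounds and dopamine controls were applied to plated cells for 90 min at 37 degrees C after an overnight attachment at 1500 cells/well. Luminescent read-out followed 30 - 60 minutes at room temperature with DiscoveRx detection reagent.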
Starred values were filed as active, the others as inactive; i = inactive; ? = inconclusive; · = no result shown; [ ] = remark or other dose. In the library only some 7% were active in any assay of this set; here they are far more common. Unless noted, calls come from the whole dose curve; as a rule, active = well fitted curve in the direction sought with a large enough effect; inconclusive = small, poorly fitted or top-dose-only effect, or another doubt; inactive = no such curve, though single readings can be large; an effect the other way counts as inactive or inconclusive.

SMILES	ATXN2 expr inh	DRD3 antagonist	IL1B secr inh	S2 tox	Integrin act MD	D3 ag
Fc1ccc(N2CCN(C(c3cccs3)c3nnnn3C3CCCC3)CC2)cc1 (stereo not drawn)	-6%	19	-68*	i	-15%	2
Cc1nc2ccc3[nH]snc3c2n1	-9%	-28	33	i	28%	2
O=C1C(Cl)=C(N2CCOCC2)C(=O)N1c1ccc(Br)cc1	·	-69*	-10	i	-43%	-12
CC(C)N(CCC(=O)c1ccc2ccccc2c1)Cc1ccccc1	0%	-132*	?	?	·	-76
Cc1ccc2sc(N(CCN(C)C)C(=O)c3ccc4ccccc4c3)nc2c1C	·	-73*	-23	i	1%	0
COCCNC(=O)c1cccc(Nc2nc(-c3ccccc3)c3cc(Cl)ccc3n2)c1	?	46	-52*	i	-19%	8
O=C(COc1ccc(Cl)cc1)N1CCN(C(=O)c2cccs2)CC1	-11%	4	-73*	i	19%	8
COc1ccc(NC(=S)NC(NC(=O)c2cccc3ccccc23)C(Cl)(Cl)Cl)c([N+](=O)[O-])c1 (stereo not drawn)	-22%	-8	-56*	i	-54%	-6
COC(=O)c1ccccc1NC(=S)NC(NC(=O)c1ccccc1[N+](=O)[O-])C(Cl)(Cl)Cl (stereo not drawn)	1%	-51*	40	i	-8%	-8
Cc1ccc(S(=O)(=O)N(C)c2ccc(C(=O)N(CC(C)C)C3CCS(=O)(=O)C3)cc2)cc1 (stereo not drawn)	5%	17	-1	i	-32%	2
COc1cc(S(=O)(=O)N2CCCCCC2)ccc1Cl	0%	-17	2	i	23%	-1
Cc1csc(=N)n1CC(=O)N1CCc2ccccc21	-4%	-86*	7	i	-7%	-27
O=C(c1ccccc1)C1N=NCC1c1ccc(Cl)cc1 (stereo not drawn)	-14%	1	-27	i	-2%	7
O=[N+]([O-])c1ccc(NC(c2ccccc2)c2ccc3cccnc3c2O)cc1 (stereo not drawn)	2.8µM*	3	73	i	-28%	16
CCOc1ccc(-c2cc(C(=O)NCc3ccccc3)[nH]n2)c(C)c1	15%	1	-13	i	·	-8
Cc1c(-c2ccc(Cl)cc2)oc(=O)c2c(N)n(-c3ccccc3)nc12	-15%	0	0	?	-16%	8
Cc1ccc(OCC(O)CN2CCN(Cc3ccc4c(c3)OCO4)CC2)cc1C (stereo not drawn)	-2%	-16	14	i	-9%	-9
Cc1cc(F)ccc1Nc1nc2ccccc2n2nnnc12	·	·	·	·	·	3
CCOC(=O)c1cn(-c2c(Cl)cccc2Cl)c2cc(Cl)c([N+](=O)[O-])cc2c1=O	·	10	-54*	?	-5%	2
O=C(CN1CCN(c2ccccc2)CC1)N1CCc2ccccc21	3%	?	-9	i	-11%	-11
CCOC(=O)C1(CCOc2ccccc2)CCN(Cc2ccc(NC(C)=O)cc2)CC1	-24%	-18	?	i	-31%	-23
N#Cc1nccnc1S(=O)(=O)c1cccs1	80%	-15	-98*	i	-38%	-15
Cc1cc(C)n(-c2nc3ccccc3c(=O)n2OCC(N)=O)n1	2%	2	11	i	13%	2
O=[N+]([O-])c1cc(-c2csc(NCCc3nc4cc(Cl)c(N5CCCCC5)cc4n3CCCO)n2)ccc1Cl	?	27	6	?	-13%	15
CC[C@@]12C(=O)N(c3ccc(OC)cc3)C(=O)N1[C@H](c1ccc(Cl)cc1)[C@@H]1C(=O)N(C3CCCCC3)C(=O)[C@@H]12	-5%	-57*	?	i	-30%	-41
SMILES	ATXN2 expr inh	DRD3 antagonist	IL1B secr inh	S2 tox	Integrin act MD	D3 ag
CCOc1ccc(-n2c(-c3ccccc3)c[n+]3c2CCCCC3)cc1	?	8	-56*	i	?	-9
O=C1/C(=C/c2ccccn2)COc2ccccc21	14%	9	9	i	?	-5
Cc1ccccc1NC(=O)c1cccc(S(=O)(=O)Oc2ccc([N+](=O)[O-])cc2)c1	2%	-24	-58*	i	-1%	-11
CN1CCC(Nc2ncc3ncnc(Nc4ccc(F)c(Cl)c4)c3n2)CC1	28µM*	·	·	?	·	-8
CC(C)Nc1nc(SC(C)C(=O)Nc2ccccc2)nc(N(C)C)n1 (stereo not drawn)	-30%	-16	-87*	i	?	-13
O=C(CN(c1ccc(Br)cc1)S(=O)(=O)c1ccc(Cl)c([N+](=O)[O-])c1)NCC1CCCO1 (stereo not drawn)	?	?	-98*	·	-60%	-4
CC(C)=CCOc1ccc([C@@H]2COc3c(ccc4c3C=CC(C)(C)O4)C2)c(O)c1	?	18	-20	25µM*	-46%	20
COCCCn1c(SCc2ccccc2)nc2cc(OC)c(OC)cc2c1=N	3%	34	-10	i	-26%	31*
COc1ccc(CNCCCSc2ncccn2)c(OC)c1	·	-14	-7	i	-20%	-4
COc1ccc(CNC(=O)CCCc2nnc3n(CCC(C)C)c(=O)c4sccc4n23)cc1	·	·	·	·	·	-20
O=C(NC(=S)NC(CO)Cc1ccccc1)c1ccc(F)cc1 (stereo not drawn)	8%	-14	-19	i	8%	2
CCc1nn2cc(C(=O)c3cc(C)ccc3O)cnc2c1-c1ccc(F)cc1	-11%	1	?	i	-12%	1
CCOC(=O)c1nnn(-c2nonc2N)c1COc1ccccc1	-1%	-58*	45	i	7%	-1
O=C(C1=C[C@H](c2ccc(C(F)(F)F)cc2)C[C@H](OCc2ccc(CO)cc2)O1)N1CCCCCCC1	0%	-72*	-22	?	-24%	0
CC(C)c1ccc2oc3nc(N)c(C(=O)O)cc3c(=O)c2c1	37%	·	·	i	·	4
Cc1cc2nc(-c3ccc(SCc4ccccn4)nc3)[nH]c2cc1C	?	43	-85*	?	-5%	8
O=C(c1ccc(NC2=NC3CS(=O)(=O)CC3S2)cc1)N1CCN(c2ccccc2F)CC1 (stereo not drawn)	-9%	-61*	-3	i	-5%	-10
CC(=O)NCCNC(=O)c1ccc(-n2c(C)ccc2C)cc1	-8%[11.3 µM]	-20	-76*	i	-9%	-7
